Laboratory results as given in the supplement of paper PMC6555819.

Tests used:
Experiment in all cases: PBM binding z-score (relative to random genomic background probes); higher = stronger binding; sequences stand for … in GC…GCGATTGACAGCGTAGAATGAAGG
[1] = tested on: PPARg:RXRa DBDmut IVT, anti-RXR (DBD mutation: RXRa K156A/R161A, NR concentration 270 nM, RXRa partner concentration 90 nM)
How it was run: (§1)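 Ligand-free nuclear receptor dimers were bound for 1 h to custom Agilent 4×180K protein-binding microarrays. Detection used antibodies against each partner (one per run). Binding z-scores rest on regression-normalized fluorescence, with random background probes as the reference.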

[2] = tested on: PPARg:RXRa IVT, anti-PPARg (NR concentration 270 nM, RXRa partner concentration 90 nM)
How it was run: as §1

[3] = tested on: PPARg DBDmut:RXRa IVT, anti-PPARg (DBD mutation: PPARg1 K132A/R137A, NR concentration 270 nM, RXRa partner concentration 90 nM)
How it was run: as §1

[4] = tested on: PPARg DBDmut IVT, anti-PPARg (DBD mutation: PPARg1 K132A/R137A, NR concentration 270 nM)
How it was run: as §1

[5] = tested on: PPARg homodimer (NR concentration 180 nM)
How it was run: as §1

[6] = tested on: PXR:RXRa (NR concentration 270 nM, RXRa partner concentration 90 nM)
How it was run: as §1

[7] = tested on: PXR homodimer (NR concentration 270 nM)
How it was run: as §1

[8] = tested on: RARa:RXR (NR concentration 270 nM, RXRa partner concentration 90 nM)
How it was run: as §1

[9] = tested on: RARa homodimer (NR concentration 270 nM)
How it was run: as §1

[10] = tested on: RARb:RXRa (NR concentration 270 nM, RXRa partner concentration 90 nM)
How it was run: as §1

Row | Sequence | PBM binding z-score [1] | PBM binding z-score [2] | PBM binding z-score [3] | PBM binding z-score [4] | PBM binding z-score [5] | PBM binding z-score [6] | PBM binding z-score [7] | PBM binding z-score [8] | PBM binding z-score [9] | PBM binding z-score [10]
1 | ACTAGTTGGTCAGCTGAGTTCACACACAATTCGG | 1.2 | 1.32 | 0.662 | 0.707 | 0.775 | 5.66 | 6.87 | 2.32 | 0.2 | 2
2 | GCTGCTAGGTCAACTGGTGGTCAGCTAAAGCTCG | 4.77 | 4.33 | -0.118 | -0.735 | 2.55 | 1.61 | -0.644 | 3.34 | -0.0343 | 4.23
3 | AATACAGGGTCACTAGGCCAGAGTTGGTACGAAT | 4.05 | 5.77 | 1.25 | 0.486 | 2.23 | 3.38 | 0.712 | 4.44 | 0.618 | 4.29
4 | GTACCAAGGTGAATAGGTCATTGATGAGTAGGCG | 3.17 | 4.04 | 0.503 | 0.284 | 4.15 | 2.62 | 0.883 | 4.41 | 1.5 | 3.56
5 | TCTCTTAGTTGATTAGGGCAACCGAAACAGCGGA | 2.63 | 1.67 | 0.796 | 1.17 | 1.28 | 0.757 | 0.477 | 0.892 | 0.846 | 1.51
6 | CCAGACAGGTGAAAGGTAACTCAATCTGGTACGC | 2.13 | 2.83 | -0.064 | -0.205 | 1.32 | 1.09 | 0.164 | 2.31 | 0.578 | 1.11
7 | TCTTGTAGATCCAAGGTTAAGAAAGCCGAAGCCT | 1.7 | 0.596 | 0.181 | 0.325 | 0.227 | 0.966 | 0.261 | 1.18 | -0.206 | 0.88
8 | TAGCCTAGGTCCTTGGGCCAGTATAGTACGCATC | -1 | -0.913 | -2.61 | -1.34 | -2.22 | -1.19 | -1.2 | -1.44 | -2.43 | -0.495
9 | CCGAGTATGTTATGGGGCATTCAGGCAACGGTGA | 0.63 | 0.892 | -0.0498 | -0.0954 | 0.937 | 0.0662 | 0.093 | 0.394 | 0.535 | 0.242
10 | GCAGACAGGTGAAACGCAGGTAACTGAGGGTGGC | 0.757 | 0.578 | 0.338 | -0.375 | -0.52 | -0.257 | -0.434 | 0.257 | -0.289 | 0.65
11 | CCTACCGGGCCATTCAGAGGTCATTGATCATATG | 0.333 | 1.62 | -0.171 | -0.538 | 2.87 | 5.36 | 2.87 | 5.57 | 0.404 | 3.29
12 | CCTTACGCGTCAAGGTTATAGCACGGGTGGTACG | 0.185 | -0.0236 | -0.542 | -0.798 | 0.726 | 0.65 | 0.0877 | 1.02 | 0.124 | 0.97
13 | CTCGACAGGTCGGTTGAGGTGAGTATACGGATAA | -0.656 | 0.236 | -0.149 | -0.718 | -0.0437 | 0.653 | -0.282 | 0.493 | -0.539 | 0.905
14 | TCTGCTAGGTCAATTGGTCAGCTAACGAGCTGCC | 3.71 | 3.87 | 1.29 | 0.854 | 2.37 | 0.895 | -0.774 | 1.87 | -0.436 | 3.79
15 | CCGACTGGGGCAGAAAGGTTACCAAACCATCCGG | 1.37 | 1.71 | -0.76 | -0.56 | 0.448 | 0.803 | -0.532 | 1.58 | -0.491 | 1.86
16 | GATACAGGGTCAGCTAGAGGCCGGAGTATGGAAA | 1.03 | 2.37 | -0.293 | 0.124 | 1.78 | 2.59 | -0.0586 | 3.41 | 0.211 | 4.12
17 | CCTGCTAGGTCATGGTCTGCTAATCTACAGTATG | 4.68 | 3.6 | 0.818 | -0.517 | 0.597 | 1.33 | -0.00693 | 2.22 | -0.00634 | 3.87
18 | CAAACTAGGTCACCGGACGGTCAAAGTCCGCATG | 8.62 | 8.82 | 3.09 | 1.22 | 4.69 | 2.54 | 0.265 | 3.73 | 0.94 | 4.7
19 | GCAAACAGGTGAAACGCAGGTAACTCAGGGTGGC | 2.26 | 1.32 | -0.68 | -0.00566 | -0.416 | -0.255 | -0.519 | 0.397 | -0.686 | 0.596
20 | GCGACTGGGGCAAGGCAGGTTACCATAAGGTTGG | 3.58 | 3.12 | 0.704 | -0.934 | 0.688 | 0.207 | -0.567 | 0.854 | -0.915 | 0.95
21 | ACTATTAGTTGACTTAGGGCAATCGATACGACGC | 0.335 | 0.292 | 1.13 | 0.914 | 0.761 | 0.304 | 0.241 | 0.866 | 0.707 | 0.668
22 | ATCGAAAGGTCGACGTGGTGAGTATACACCGTTT | 0.406 | 1.46 | 0.651 | 0.527 | 1.02 | 2.18 | 0.102 | 3.07 | 0.487 | 3.66
23 | AGAATGAGGTTAACATCAGGGAAACAGAATACAT | 3.52 | 3.79 | 1.84 | 1.16 | 1.12 | 1.43 | 0.184 | 2.81 | 0.181 | 2.32
